Source: PubChem BioAssay (NCATS)
Inconclusive results are not listed. Where a call stands in place of a potency, no number is given. Active and inactive are the calls of the source. Calls follow the shape of the dose curve; as a rule, active = well fitted cell-killing curve with a large enough effect; inconclusive = small, poorly fitted or top-dose-only effect, or effect the other way; inactive = flat fitted curve, though single readings scatter.

How the values were obtained:
Experiment in all cases: Primary qHTS to identify gynecologic anti-cancer compounds using libraries of approved drugs and bioactive compounds (AID 1345084); also: nearly all actives have a fitted effect of over 55% in size
C33A = details: Gynecologic cancer cell panel viability, ATPlite luminescence, 48 h; series mostly up to 57.5 µM
Outline: (§1)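 Cells, 1,000 per well, plated 16 h, then exposed 48 h at 37 C to compounds. Viability by ATPlite luminescence after 15 min at room temperature.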

CAOV3 = details: Gynecologic cancer cell panel viability, ATPlite luminescence, 48 h; series mostly up to 57.5 µM
Outline: as §1

CASKI = details: Gynecologic cancer cell panel viability, ATPlite luminescence, 48 h; series mostly up to 57.5 µM
Outline: as §1

Es-2 = details: Gynecologic cancer cell panel viability, ATPlite luminescence, 48 h; series mostly up to 57.5 µM
Outline: as §1

HeLa = details: Gynecologic cancer cell panel viability, ATPlite luminescence, 48 h; series mostly up to 57.5 µM
Outline: as §1

Hek293T = details: Gynecologic cancer cell panel viability, ATPlite luminescence, 48 h, control line for the selectivity index; series mostly up to 57.5 µM
Outline: as §1

JEG-3 = details: Gynecologic cancer cell panel viability, ATPlite luminescence, 48 h; series mostly up to 57.5 µM
Outline: as §1

OV90 = details: Gynecologic cancer cell panel viability, ATPlite luminescence, 48 h; series mostly up to 57.5 µM
Outline: as §1
Potency is read from the fitted curve at half-maximal effect.

| SMILES | Potency (C33A) | Potency (CAOV3) | Potency (CASKI) | Potency (Es-2) | Potency (HeLa) | Potency (Hek293T) | Potency (JEG-3) | Potency (OV90) |
| --- | --- | --- | --- | --- | --- | --- | --- | --- |
| CCC(C)CNCC(=O)N1CCC2SC=CC2C1COc1cccc(C)c1 (centres undefined) | inactive | inactive | inactive | inactive | inactive | inactive | inactive | inactive |
| Cc1onc(-c2ccccc2)c1C(=O)N1CCN(c2ccc([N+](=O)[O-])cc2Cl)CC1 | inactive | inactive | inactive | inactive | inactive | inactive | inactive | inactive |
| O=C(Nc1ccc(N(Cc2ccsc2)C(=O)Cn2nnc3ccccc32)cc1)C1CC1 | inactive | inactive | inactive | inactive | inactive | inactive | inactive | inactive |
| C[C@@H]1C[C@H](C)CN(CCC(=O)Nc2ccc(Br)cc2)C1 | inactive | inactive | inactive | inactive | inactive | inactive | inactive | inactive |
| NS(=O)(=O)c1ccc(NC(=O)Nc2ccc(F)cc2)cc1 | inactive | inactive | inactive | inactive | inactive | inactive | inactive | inactive |
| Cc1[nH]c(/C=C2\C(=O)Nc3ccc(S(=O)(=O)N(C)c4cccc(Cl)c4)cc32)c(C)c1C(=O)N1CCN(C)CC1 | inactive | 25.1 µM (active) | inactive | inactive | inactive | inactive | inactive | inactive |
| Cc1cc(C(=O)Nc2cc(Oc3ccc4nc(NC(=O)C5CC5)cn4n3)ccc2C)n(C)n1 | inactive | inactive | inactive | inactive | inactive | inactive | inactive | inactive |
| CCOc1cn(-c2ccc(F)cc2C)nc1C(=O)Nc1ccc(Oc2ccnc3cc(OC)c(OC)cc23)c(F)c1 | inactive | inactive | inactive | inactive | inactive | inactive | inactive | inactive |
| Cc1ccc(C2(C(=O)N3CCC(n4nc(-c5ccccc5)oc4=O)CC3)CC2)cc1 | inactive | inactive | inactive | inactive | inactive | inactive | inactive | inactive |
| NC(N)=N/N=C/c1ccccc1Cl | inactive | inactive | inactive | inactive | inactive | inactive | inactive | inactive |
| CCC[C@H](N[C@H]1CCc2cc(F)cc(F)c2C1)C(=O)Nc1cn(C(C)(C)CNCC(C)(C)C)cn1 | inactive | inactive | inactive | inactive | inactive | inactive | inactive | inactive |
| Cc1ccc(N2CCN(CCC3NC(=O)c4ccccc43)CC2)cc1C (centres undefined) | inactive | inactive | inactive | inactive | inactive | inactive | inactive | inactive |
| Cc1ccccc1C(C(=O)NC1CCCCC1)N(C(=O)Cn1cnc2ccccc21)c1cccc(F)c1 (centres undefined) | inactive | inactive | inactive | inactive | inactive | inactive | inactive | inactive |
| Cc1ccc(C)c(NS(=O)(=O)c2cc(C(=O)Nc3ccccc3-c3ccccc3)ccc2C)c1 | inactive | inactive | inactive | inactive | inactive | inactive | inactive | inactive |
| C/C=C(\C)C(=O)O[C@H]1C[C@](C)(O)[C@H]2CC=C(C)[C@H]2[C@@H]2OC(=O)[C@H](C)[C@H]21 | inactive | inactive | inactive | inactive | inactive | inactive | inactive | inactive |
| C1=C/COCc2cc(ccc2OCCN2CCCC2)Nc2nccc(n2)-c2cccc(c2)COC/1 | 11.2 µM (active) | 11.2 µM (active) | 3.55 µM (active) | 14.1 µM (active) | 3.98 µM (active) | 7.94 µM (active) | 11.2 µM (active) | 17.8 µM (active) |
| COc1cc(C(=O)NC(=S)Nc2cccc(NC(=O)c3ccccc3)c2)cc(OC)c1OC | inactive | inactive | inactive | inactive | inactive | inactive | inactive | inactive |
| COCCN(C(=O)c1cc(OC)c(OC)c(OC)c1)c1nc(-c2ccccc2)cs1 | inactive | inactive | inactive | inactive | inactive | inactive | inactive | inactive |
| CCOC(=O)N1c2ccc(C(F)(F)F)cc2C(N(Cc2cc(C(F)(F)F)cc(C(F)(F)F)c2)C(=O)OC)CC1CC (centres undefined) | inactive | inactive | inactive | inactive | inactive | inactive | inactive | inactive |
| C=C(C)C(=O)O[C@H]1[C@H]2C(=C)C(=O)O[C@@H]2/C=C(\CO)CC/C=C(/C=O)[C@@H]1O | inactive | inactive | inactive | inactive | inactive | inactive | inactive | inactive |
| O=C(NCCN1CCN(c2cccc3ccc(O)cc23)CC1)c1ccc(F)cc1 | inactive | inactive | inactive | inactive | inactive | inactive | inactive | inactive |
| CCNc1nc(Nc2cc(F)c(C(=O)N3CCOCC3)cc2OC)ncc1C(F)(F)F | inactive | inactive | inactive | inactive | inactive | inactive | inactive | inactive |
| Fc1ccc(-c2cncc(CN3CCN(c4cccc5c4OCCO5)CC3)c2)cc1 | inactive | inactive | inactive | inactive | inactive | inactive | inactive | inactive |
